MITF inhib: inhibitors of MITF, primary screen, MITF inhibitor project, cell-based, luminescence | inhibition, % (no concentration beside the values) | AID 2240, 2010 | 0.28% of 37,000 active | TRPM1 promoter luciferase, 24 h; in the data active = inhibition above about 85%; inconclusive = no clear call, values can overlap the other calls; inactive = below about 68%;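 note: human melanocyte line stably carrying TRPM1 promoter luciferase reporter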
Hedgehog inh: Hedgehog pathway signaling inhibitors, primary screen, luminescence, Shh-LIGHT2 cells, Gli-luciferase; Shh-LIGHT2 Gli-luciferase reporter, 30 h; inhibition, % (concentration not given with the values); 2.1% of 22,000 active; AID 2313, 2010;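 active = mean inhibition across valid replicates above about 65%, limit read from the data; inconclusive = mean under the limit, yet half or more replicates past it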;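 note: pathway switched on by Shh-conditioned medium diluted 1 in 25 in low serum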
NOMO-1 viab: NOMO-1 AML cell viability reduction, primary screen, STK33 inhibitor project, CellTiter-Glo luminescence; NOMO-1 AML viability, 72 h; inhibition, % (concentration not given with the values); 7.5% of 37,000 active; AID 2330, 2010; in the data active = inhibition above about 80%; inconclusive = no clear call, values can overlap the other calls
* = called active by the depositor; ? = inconclusive; · = no result shown. In the library only some 7.8% were active in any assay of this set; here they are far more common.

SMILES	MITF inhib	Hedgehog inh	NOMO-1 viab
CC(C)NC(=O)N(C)C[C@@H]1Oc2c(NC(=O)Nc3ccc(C(F)(F)F)cc3)cccc2C(=O)N([C@@H](C)CO)C[C@@H]1C	-15	-43	67
Cc1onc(-c2ccccc2)c1C(=O)NC1C(=O)N2[C@@H]1SC(C)(C)[C@@H]2C(=O)O (stereo partly specified)	-8	-59	3
COC(=O)C1=C(C)NC(=O)CC1c1ccccc1C (stereo unspecified)	-16	15	-5
C[C@H](CO)N1C[C@H](C)[C@H](CN(C)C(=O)NC2CCCCC2)Oc2ccc(NC(=O)Nc3ccc(C(F)(F)F)cc3)cc2CC1=O	-9	9	1
COc1ccc(NC(=O)Nc2cccc3c2O[C@@H](CN(C)Cc2ccccc2)[C@H](C)CN([C@H](C)CO)C3=O)cc1	62	-14	117*
C[C@@H]1CN([C@H](C)CO)C(=O)c2cccc(NS(=O)(=O)c3ccccc3)c2O[C@@H]1CN(C)Cc1ccc(-c2ccccc2)cc1	0	6	61
C[C@@H]1CN([C@@H](C)CO)C(=O)c2cc(NC(=O)Nc3cccc4ccccc34)ccc2O[C@@H]1CN(C)Cc1ccc(Cl)c(Cl)c1	27	·	93*
CCOC(=O)c1c(NC(=O)C2CC(c3ccccc3O)=NO2)sc2c1CCCC2 (stereo unspecified)	6	·	30
COC(=O)c1cc(OC)c(OC)cc1NC(=O)COc1ccc(Br)cc1Cl	8	·	17
C[C@@H]1CCCCO[C@H](CN(C)S(=O)(=O)c2ccc(Cl)cc2)[C@@H](C)CN([C@H](C)CO)C(=O)c2cc(NS(=O)(=O)c3ccc(Cl)cc3)ccc2O1	36	14	20
Nc1cc(N)nc(SCC(=O)c2ccc(F)cc2)n1	-38	·	-8
CC(=O)N[C@@H](Cc1ccccc1)C(=O)NN	-2	-13	-17
CCn1c(SCC(=O)Nc2ccc(Br)cc2Cl)nnc1-c1ccccc1	-3	·	-7
C[C@H]1CN([C@@H](C)CO)C(=O)Cc2cc(NC(=O)CCC(F)(F)F)ccc2O[C@H]1CN(C)Cc1ccc(Cl)c(Cl)c1	2	-3	14
C[C@H](CO)N1C[C@H](C)[C@H](CN(C)Cc2ccc3c(c2)OCO3)Oc2c(NC(=O)Nc3ccc(C(F)(F)F)cc3)cccc2C1=O	27	-21	104*
Cc1c(Cl)cccc1N(CC(=O)Nc1cc(Cl)cc(Cl)c1)S(C)(=O)=O	4	·	22
Cc1ccccc1C1CC(=O)c2c(ccc3ccccc23)N1 (stereo unspecified)	53	41	140*
Cc1cc(N(CC(=O)Nc2ccc(Cl)cc2C)S(C)(=O)=O)ccc1Br	-3	·	87*
CC(C)NC(=O)Nc1cccc2c1O[C@H](CN(C)C(=O)Nc1ccc(C(F)(F)F)cc1)[C@H](C)CN([C@@H](C)CO)C2=O	-1	-12	34
C[C@@H]1CN([C@@H](C)CO)C(=O)c2cccc(NC(=O)c3nc4ccccc4s3)c2O[C@H]1CN(C)S(=O)(=O)c1ccccc1	-9	15	15
CC(=O)c1cccc(NC(=S)NCc2ccccn2)c1	-21	·	5
NC(=O)C1CCN(C(=O)CSc2nnnn2-c2ccccc2)CC1	-12	·	23
CC(=O)c1ccc(OC(=O)CCCN2C(=O)c3ccccc3C2=O)cc1	-14	·	-9
CN(C)CCCn1cc(C2=C(c3c[nH]c4ccccc34)C(=O)NC2=O)c2ccccc21	-13	32	?
COc1ccc(NC(=O)C(=O)NCC(=O)Nc2ccc(OC)c(Cl)c2)cc1	3	·	-23
SMILES	MITF inhib	Hedgehog inh	NOMO-1 viab
Cc1cc(C(F)(F)F)nc(SCC(=O)Nc2cccc(Cl)c2Cl)n1	-5	·	-10
COc1ccc(NC(=O)Nc2ccc3c(c2)CC(=O)N([C@H](C)CO)C[C@H](C)[C@H](CN(C)Cc2ccc(Cl)c(Cl)c2)O3)cc1	-8	1	69
COc1ccc(N(CC(=O)Nc2ccccc2F)S(C)(=O)=O)cc1Cl	-2	·	-4
CCc1cccc(C)c1NC(=O)CSc1nnc(-c2ccc(OC)cc2)n1C	4	·	12
OC(CNCc1ccccc1)Cn1c2ccccc2c2ccccc21 (stereo unspecified)	-2	·	111*
C[C@H](CO)N1C[C@H](C)[C@@H](CN(C)C(=O)NC2CCCCC2)Oc2c(NC(=O)Nc3ccc(C(F)(F)F)cc3)cccc2C1=O	-6	-44	85*
O=C(COc1ccc([N+](=O)[O-])cc1)Nc1ccccc1OC(F)F	-9	·	13
COc1ccc(Cl)cc1NC(=O)CSc1nnc(-c2cc3cc(Br)ccc3o2)n1C	10	·	77
CC1CCCC(C)N1C(=S)NCCCN1CCOCC1 (stereo unspecified)	6	-11	110*
O=C(CSc1nc(N2CCCCC2)nc(N2CCCCC2)n1)Nc1ccc(F)cc1	20	·	48
CC(C)NC(=O)N(C)C[C@@H]1Oc2c(NC(=O)Nc3ccc(C(F)(F)F)cc3)cccc2C(=O)N([C@@H](C)CO)C[C@H]1C	7	?	15
O=C(/C=C/Oc1ccc(Cl)cc1)c1ccc(Br)cc1	4	14	117*
Cc1ccc(S(=O)(=O)N(C)C[C@H]2Oc3c(NC(=O)Nc4ccc(F)cc4)cccc3C(=O)N([C@@H](C)CO)C[C@H]2C)cc1	50	14	98*
CCN(CC)CCCC(C)Nc1c2ccc(Cl)cc2nc2ccc(OC)cc12 (stereo unspecified)	-118	-6	114*
Cn1c(SCC(=O)Nc2ccc(Cl)c(Cl)c2)nnc1-c1ccc(Cl)c(Cl)c1	32	·	106*
O=c1c2ccccc2c(C=Nc2cccc(C(F)(F)F)c2)c(O)n1-c1ccccc1	-3	4	106*
COc1ccc(-n2nnnc2SCC(=O)Nc2cc(C)c(Cl)cc2OC)cc1	42	·	92*
Cc1ccc(S(=O)(=O)N[C@@H](Cc2ccccc2)C(=O)CCl)cc1	83	95*	120*
CC(=O)c1cccc(NC(=O)Cn2nc(C)c([N+](=O)[O-])c2C)c1	-26	·	9
COC(=O)COc1cccc(NC(=O)c2ccccc2I)c1	0	·	110*
C[C@H](CO)N1C[C@H](C)[C@H](CN(C)Cc2ccccc2)Oc2ccc(NC(=O)Nc3cccc4ccccc34)cc2C1=O	4	-1	15
CCc1ccc(NS(=O)(=O)c2ccc(OC)cc2)cc1	16	-17	113*
Cc1ccc(S(=O)(=O)NC(C)C(=O)Nc2c(C)cc(C)cc2C)cc1 (stereo unspecified)	11	·	28
Cc1ccc(S(=O)(=O)Nc2ccc3c(c2)CC(=O)N([C@H](C)CO)C[C@@H](C)[C@H](CN(C)Cc2ccc(C(=O)Nc4ccccc4N)cc2)O3)cc1	0	·	37
COC(=O)CNC(=O)c1cn(-c2ccccc2)nc1-c1cccs1	-46	·	105*
SMILES	MITF inhib	Hedgehog inh	NOMO-1 viab
CC(=O)c1cccc(NC(=O)CSc2nccc(C)n2)c1	-33	·	-19
Cc1ccc(NS(=O)(=O)c2ccc(NS(=O)(=O)c3ccc4c(c3)OCCO4)cc2)c(C)c1	-1	·	5
COc1cccc(-c2nn(-c3ccccc3)cc2C(=O)n2nnc3ccccc32)c1	48	·	128*
Cc1noc(C)c1NC(=O)Nc1ccc2c(c1)CC(=O)N([C@H](C)CO)C[C@H](C)[C@H](CN(C)Cc1ccc(C(=O)Nc3ccccc3N)cc1)O2	10	·	137*
O=C(COc1ccc(I)cc1)Nc1ccc(O)cc1C(=O)O	-22	·	-16
Nc1c2ccccc2nc2ccccc12	66	-11	107*

Assay outcomes deposited in PubChem BioAssay by Broad Institute.
